Lassa entry inh: blocks Lassa virus binding to or entry into cells. 1.2% of 300,000 active. Potency, µM (series often up to 37.9 µM), for the others: top-dose activity change, negative = inhibition, actives largely listed as inhibitors. Lassa virus pseudotype entry inhibition, cell reporter; calls by dose curve; tested in HEK293 cells; further: potency means the concentration at half of the fitted maximal effect; nearly all actives have a fitted effect of over 50% in size
HCMV antiviral: inhibitors of human cytomegalovirus | HFF cells, HCMV-luciferase reporter, 72 h; hits give low values | activity change, negative = inhibition, % at 57.5 µM | 4.5% of 410,000 active | AID 1259415; in the data active means activity change below about -60%; inconclusive means no clear call, values can overlap the other calls; inactive means above about -39%
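Two-dose cell screen: HFF monolayers treated with compounds and infected with luciferase-expressing HCMV at 1 PFU/cell, 72 h at 37C, then lysed for luciferase measurement.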
Pf growth 96h: P. falciparum growth inhibition at 96 hours; P. falciparum luciferase reporter growth, 96 h; Potency, µM (top dose mostly 28.7 µM), for the others: at the top dose activity change, negative = inhibition, hits mostly inhibitors; 6.9% of 320,000 active; AID 504834; further: potency means the concentration at half of the fitted maximal effect
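Cell-based qHTS: luciferase-tagged P. falciparum in erythrocytes (2% hematocrit, 0.05% parasitemia final) incubated with compounds for 96 hours, 37 C, 5% CO2; luciferase detection reagent then added and luminescence measured.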
Marburg entry inh: blocks Marburg virus binding to or entry into cells. Marburg virus pseudotyped entry inhibition, cell reporter. Potency, µM (doses to about 37.8 µM), inactives show at the highest dose activity change, negative = inhibition, most hits filed as inhibitors. 1.8% of 300,000 active. AID 540276; calls by dose curve; tested in HEK293 cells; further: potency means the concentration at half of the fitted maximal effect
HCV inhibitor: inhibitors of hepatitis C virus infection. Huh7.5.1 HCVcc-Cre infection, luciferase reporter, 44 h. Potency, µM (doses to about 41.8 µM), inactives show at the highest dose activity change, negative = inhibition, actives largely listed as inhibitors. 3.4% of 340,000 active; further: potency means the concentration at half of the fitted maximal effect
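After 44 h co-culture of compound, cells and HCVcc-Cre (~0.5 moi), substrate is added for 15 min at room temperature and luciferase measured over 15 sec. Cells were seeded at 1,000/well and pre-cultured 4 h.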
Pf growth 48h: inhibits P. falciparum growth in the first generation, 48 h; P. falciparum luciferase growth in erythrocytes, 48 h; Potency, µM (top dose mostly 28.7 µM), for inactives: at the top dose activity change, negative = inhibition, usual class: inhibitors; 5.9% of 310,000 active; AID 504832; further: potency means the concentration at half of the fitted maximal effect
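Erythrocytes infected with P. falciparum carrying an integrated firefly luciferase reporter (2% hematocrit, 0.1% parasitemia final) were exposed to compounds in RPMI 1640 with 0.5% Albumax at 37 C, 5% CO2. Growth inhibition was scored as reduced luminescence.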
* = called active by the depositor; i = inactive; ? = inconclusive; . = not tested or not shown; ! = not active in a repeat; [ ] = dose if it differs, or a comment. Rows were chosen to be rich in hits. Some 14% of all compounds tested hit in one or more screens of this group. Unless noted, the call rests on the fitted dose curve; in most records, active means well fitted inhibition curve with a large enough effect; inconclusive means small, poorly fitted or top-dose-only effect, or another doubt; inactive means no such curve, though single readings can be large or run the other way. On the % scale 0 is the no-effect control and ±100 the full control effect.

SMILES	Lassa entry inh	HCMV antiviral	Pf growth 96h	Marburg entry inh	HCV inhibitor	Pf growth 48h
Cc1ccccc1NC(=O)c1cc2c(-c3ccccc3)nn(-c3ccccc3)c2s1	8%[46.1 µM]	-10	.	-7%[46.1 µM]	.	.
COc1ccc(-c2c(C#N)c(N)nc3c2CCc2ccccc2-3)cc1OC	?	-26	7.4µM*	23µM*	11µM*	2.3µM*
Cc1ccc(NC(=O)c2ccc(S(=O)(=O)N3CCCCC3)cc2)cc1	?	69	12µM*	2%	5%	?
Cc1ccc(-c2nn3c(=O)cc(CN4CCN(C(=O)c5ccc(C(C)(C)C)cc5)CC4)nc3s2)cc1	0%[46.1 µM]	2	.	.	.	.
CCCN(CCC)c1nc(C#N)nc(N(CCC)CCC)n1	-16%	?	8.3µM*	0%[46.1 µM]	?	12µM*
CCc1cccc2c(-c3ccccc3)nc(SCC(=O)Nc3ccccc3)nc12	8%[46.1 µM]	?	.	2%[46.1 µM]	.	.
CCOC(=O)N1CCN(C(=O)C(=O)c2cn(CC(=O)N3CCCCCC3)c3ccccc23)CC1	?	-36	12µM*	3%	5%	12µM*
Brc1ccc(/C=N/Nc2nncc(-c3ccccc3)n2)o1	.	?	?	.	.	-18%
O=C(C(=O)N(Cc1ccccc1)Cc1ccccc1)c1c(-c2ccccc2)[nH]c2ccccc12	.	-34	.	.	?	.
COc1ccc(C(=O)Nc2ccccc2C(=O)NC(Cc2ccc(O)cc2)C(=O)NNC(=O)c2ccncc2)cc1 (stereo unspecified)	0%	-27	151%	-3%[46.1 µM]	-25%	12µM*
O=C(Cn1nc(C(F)F)cc1C1CC1)NCCC1=CCCCC1	9%	-7	3.3µM*	3%	13%	-27%
N#Cc1c(N2C(=O)Nc3ccccc3N2O)sc2c1CCCC2	0%	-19	140%	4%[46.1 µM]	10%	43%
COC(=O)c1c(NC(=O)c2nc(SCc3ccc(F)cc3)ncc2Cl)sc2c1CCCC2	1%[46.1 µM]	8	.	16%[46.1 µM]	.	.
O=C(c1cnc(N2CCCCC2)c2ccccc12)N1CCN(c2ccc(Cl)cc2)CC1	-3%[46.1 µM]	-26	.	.	.	.
COc1ccc(C(=O)Nc2ccc(S(=O)(=O)N3CCCCC3)cc2)cc1	-3%	?	.	-19%	?	?
COc1ccc(CNc2nc(=S)[nH]c3cc(OC)c(OC)cc23)cc1	.	-21	-20%	.	-4%	-30%
CC(C)(C)S(=O)(=O)N1C[C@H]2C(=C(CCO)C[C@H]3C(=O)N(c4ccccc4)C(=O)[C@H]32)[C@@H]1CCO	.	31	.	.	.	.
O=C(CCCc1ccccc1)c1ccc2c(c1)OCCO2	?	-91*	12%	0.46µM*	-19%	-6%
COc1cc([N+](=O)[O-])ccc1NC(=O)Nc1ccc2c(c1)OCCO2	.	6	35%	?	7.1µM*	31%
CCCCCCCCCCCCCCCCOP(=O)([O-])OCC[N+](C)(C)C	.	.	7.6µM*	.	.	?
COc1cc(NS(=O)(=O)c2ccc(C)cc2C)cc(OC)c1OC	-28%	-18	3.3µM*	?	?	6.6µM*
NCCNC(=O)c1ccc(Cl)cn1	.	-11	-14%	.	.	-11%
COc1ccccc1-c1nnc(SCC(=O)c2c(N)n(C3CC3)c(=O)[nH]c2=O)n1C	.	11	12µM*	.	15%	?
O=C(NCc1ccc2c(c1)CCN2C(=O)c1ccc(Cl)cc1)c1cccc(F)c1	-9%[46.1 µM]	-10	.	.	.	.
CC1CCc2c(sc3nc(-c4cc5ccccc5oc4=O)nc(Cl)c23)C1 (stereo unspecified)	16%[46.1 µM]	19	.	23%[46.1 µM]	.	.
Cc1c(/C=N/n2cnnc2)c2ccccc2n1CCOc1ccccc1	3%	53	?	?	?	13µM*
COc1ccc(CCNC(=O)c2ccc3c(c2)N=C(C)c2ccccc2S3)cc1OC	-16%[46.1 µM]	-34	.	-21%[46.1 µM]	.	.
O=C1C2CC=CCC2C(=O)N1Cc1ccccc1Cl (stereo unspecified)	4%	-40	-23%	0%	9%	0%
CC(C)(C)C1CCC2(CC1)C(C#N)=C(SCC(=O)NC1CCCCC1)NC(=O)C2C#N (stereo unspecified)	-8%	-63*	2%	-28%	4%	?

Assay outcomes as filed in PubChem.
